In PubChem BioAssay (EPA / NIEHS):
Calls of active or inactive are those of the source. How the source made its calls: active means hit-call score of the fitted dose curve at least 0.9, where 1 is the maximum; inactive means score below 0.9.

Experiments:
Conditions in all cases: mRNA level, 48 h; actives raise or lower the signal
[1] = read-out: Heat shock 70 kDa protein 1 (HSPA1A), gene 3303; assay: LTEA_HepaRG_HSPA1A: Life Technologies and Expression Analysis (LTEA) Assay for Heat shock 70 kDa protein 1 (HSPA1A) using HepaRG (AID 2283502)
Procedure, shortened: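 HSPA1A expression measured by qRT-PCR with ACTB/GAPDH/POLR2A normalization; curves fitted in both directions relative to DMSO vehicle. Exposure: 48 h in HepaRG cells, duplicate 8-point half-log series from 100 uM, 0.5% DMSO, serum-free induction medium.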

[2] = read-out: 3-Hydroxy-3-Methylglutaryl-CoA Synthase 2 (HMGCS2), HMGCS2 (gene 3158); assay: LTEA_HepaRG_HMGCS2: Life Technologies and Expression Analysis (LTEA) Assay for 3-Hydroxy-3-Methylglutaryl-CoA Synthase 2 (HMGCS2) using HepaRG (AID 2283504)
Procedure, shortened: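 Readout is HMGCS2 transcript by qRT-PCR, housekeeping-normalised (ACTB/GAPDH/POLR2A) and fitted bidirectionally against 0.5% DMSO. Differentiated HepaRG cells received chemicals 48 h, duplicate wells, eight half-log concentrations topping at 100 uM.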

HGF (gene 3082) = assay: LTEA_HepaRG_HGF: Life Technologies and Expression Analysis (LTEA) Assay for Hepatocyte Growth Facto (HGF) using HepaRG (AID 2283505)
Procedure, shortened: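 HGF transcript was quantified by TaqMan qRT-PCR against three housekeeping genes after 48 h treatment of HepaRG cells. Exposure ran in duplicate over eight half-log steps topping at 100 uM in 0.5% DMSO vehicle.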

[3] = read-out: Insulin Like Growth Factor 1 (IGF1), IGF1 (gene 3479); assay: LTEA_HepaRG_IGF1: Life Technologies and Expression Analysis (LTEA) Assay for Insulin Like Growth Factor 1 (IGF1) using HepaRG (AID 2283506)
Procedure, shortened: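 Expression measured by TaqMan qRT-PCR on a Fluidigm array, with three housekeeping genes for normalisation, after 48 h treatment of HepaRG cells. Top concentration 100 uM with half-log steps, 0.5% DMSO vehicle, bidirectional fit.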

[4] = read-out: Intercellular Adhesion Molecule 1 (ICAM1), ICAM1 (gene 3383); assay: LTEA_HepaRG_ICAM1: Life Technologies and Expression Analysis (LTEA) Assay for Intercellular Adhesion Molecule 1 (ICAM1) using HepaRG (AID 2283507)
Procedure, shortened: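 ICAM1 transcript levels measured by qRT-PCR, normalized to three housekeeping genes (ACTB, GAPDH, POLR2A), after 48 h chemical exposure of HepaRG cells. Duplicate eight-point half-log series from 100 uM in 0.5% DMSO; gain or loss fitted against vehicle.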

[5] = read-out: Insulin-like growth factor-binding protein 1 (IGFBP1), IGFBP1 (gene 3484); assay: LTEA_HepaRG_IGFBP1: Life Technologies and Expression Analysis (LTEA) Assay for Insulin-like growth factor-binding protein 1 (IGFBP1) using HepaRG (AID 2283508)
Procedure, shortened: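 Read-out is qRT-PCR transcript level normalized to three housekeeping genes, fitted in both directions against 0.5% DMSO. Differentiated HepaRG cells received eight half-log concentrations (top 100 uM) in duplicate for 48 h in serum-free induction medium.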

[6] = read-out: Interleukin 6 (IL6), IL6 (gene 3569); assay: LTEA_HepaRG_IL6: Life Technologies and Expression Analysis (LTEA) Assay for Interleukin 6 (IL6) using HepaRG (AID 2283509)
Procedure, shortened: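 Changes in IL6 mRNA, up or down relative to 0.5% DMSO controls, were derived from concentration-response curves in human HepaRG cells treated for 48 h at up to 100 uM, with ACTB, GAPDH and POLR2A as normalizers.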

[7] = read-out: Interleukin 6 Receptor (IL6R), IL6R (gene 3570); assay: LTEA_HepaRG_IL6R: Life Technologies and Expression Analysis (LTEA) Assay for Interleukin 6 Receptor (IL6R) using HepaRG (AID 2283510)
Procedure, shortened: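 IL6R transcript level by qRT-PCR after 48 h chemical exposure (8-point, half-log, max 100 uM, 0.5% DMSO vehicle) of HepaRG cells in serum-free induction medium. Normalized to three housekeeping genes; curves fitted in both directions relative to DMSO.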

[8] = read-out: Potassium channel subfamily K member 1 (KCNK1), KCNK1 (gene 3775); assay: LTEA_HepaRG_KCNK1: Life Technologies and Expression Analysis (LTEA) Assay for Potassium channel subfamily K member 1 (KCNK1) using HepaRG (AID 2283511)
Procedure, shortened: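 Human HepaRG cultures receive test chemicals for 48 h in 0.5% DMSO, top concentration 100 uM with half-log dilutions. Induction or suppression of KCNK1 mRNA relative to DMSO is derived by bidirectional fitting of qRT-PCR data.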

[9] = read-out: Keratin 19 (KRT19), KRT19 (gene 3880); assay: LTEA_HepaRG_KRT19: Life Technologies and Expression Analysis (LTEA) Assay for Keratin 19 (KRT19) using HepaRG (AID 2283512)
Procedure, shortened: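 KRT19 transcript measured by TaqMan qRT-PCR, referenced to three housekeeping genes, after HepaRG cells received test chemicals for 48 h. Eight half-log concentrations, top 100 uM, 0.5% DMSO vehicle; increases and decreases both fitted.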

[10] = read-out: JUN Transcription Factor, JUN (gene 3725); assay: LTEA_HepaRG_JUN: Life Technologies and Expression Analysis (LTEA) Assay for JUN Transcription Factor using HepaRG (AID 2283513)
Procedure, shortened: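 mRNA measured by TaqMan qRT-PCR after 48 h chemical exposure of HepaRG cultures; normalization to three housekeeping genes. Duplicate eight-point half-log curves from 100 uM in 0.5% DMSO; gain or loss fitted against DMSO baseline.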

[11] = read-out: Lipase C (LIPC), LIPC (gene 3990); assay: LTEA_HepaRG_LIPC: Life Technologies and Expression Analysis (LTEA) Assay for Lipase C (LIPC) using HepaRG (AID 2283514)
Procedure, shortened: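 In this multiplexed gene-expression screen, human HepaRG cultures received test chemicals for 48 h across eight concentrations with 100 uM highest, in duplicate. Values reflect LIPC mRNA induction or suppression versus DMSO vehicle, from normalized qRT-PCR.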

[12] = read-out: Lipoprotein lipase (LPL), LPL (gene 4023); assay: LTEA_HepaRG_LPL: Life Technologies and Expression Analysis (LTEA) Assay for Lipoprotein lipase (LPL) using HepaRG (AID 2283515)
Procedure, shortened: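 Concentration-response testing used half-log steps from 100 uM in 0.5% DMSO on human HepaRG cells, 48 h, duplicate wells. Phenobarbital 1 mM served as induction control; LPL mRNA was normalized to ACTB, GAPDH, POLR2A.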

[13] = read-out: MicroRNA 122 (MIR122), gene 406906; assay: LTEA_HepaRG_MIR122: Life Technologies and Expression Analysis (LTEA) Assay for MicroRNA 122 (MIR122) using HepaRG (AID 2283516); further: the transcript read is the microRNA miR-122
Procedure, shortened: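 Expression measured by microfluidic qRT-PCR with three housekeeping genes for normalisation, after 48 h treatment of HepaRG cultures. Eight concentrations (top 100 uM, half-log steps, 0.5% DMSO vehicle) in duplicate; gain or loss fitted relative to vehicle.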

[14] = read-out: matrix metalloproteinase-10 (MMP10), MMP10 (gene 4319); assay: LTEA_HepaRG_MMP10: Life Technologies and Expression Analysis (LTEA) Assay for matrix metalloproteinase-10 (MMP10) using HepaRG (AID 2283517)
Procedure, shortened: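 In differentiated HepaRG cultures kept in 0.5% DMSO, test chemicals act for 48 h over an eight-point range with a top dose of 100 uM. Expression is then quantified by TaqMan RT-PCR against ACTB, GAPDH and POLR2A.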

MYC, MYC (gene 4609) = assay: LTEA_HepaRG_MYC: Life Technologies and Expression Analysis (LTEA) Assay for MYC using HepaRG (AID 2283518)
Procedure, shortened: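 MYC transcript changes, up or down relative to 0.5% DMSO, from TaqMan qRT-PCR normalized to three housekeeping genes. Human HepaRG cultures received chemicals for 48 h at eight half-log concentrations up to 100 uM, in duplicate.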

[15] = read-out: matrix metalloproteinase-3 (MMP3), MMP3 (gene 4314); assay: LTEA_HepaRG_MMP3: Life Technologies and Expression Analysis (LTEA) Assay for matrix metalloproteinase-3 (MMP3) using HepaRG (AID 2283519)
Procedure, shortened: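 Human liver HepaRG cultures received chemicals (top concentration 100 uM, 0.5% DMSO) for 48 h in duplicate. MMP3 mRNA induction or loss was then assessed via TaqMan qRT-PCR with housekeeping-gene normalisation.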

[16] = read-out: Paternally Expressed 10 (PEG10), PEG10 (gene 23089); assay: LTEA_HepaRG_PEG10: Life Technologies and Expression Analysis (LTEA) Assay for Paternally Expressed 10 (PEG10) using HepaRG (AID 2283520)
Procedure, shortened: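 PEG10 transcript measured by Fluidigm qRT-PCR, normalized to three housekeeping genes, in HepaRG cells treated 48 h (highest 100 uM, half-log steps, 0.5% DMSO vehicle). Cells plated 48 h before switching to serum-free induction medium.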

[17] = read-out: Nuclear factor NF-kappa-B p105 subunit (Homo sapiens) (UniProt P19838); assay: LTEA_HepaRG_NFKB1: Life Technologies and Expression Analysis (LTEA) Assay for Nuclear Factor Kappa B Subunit 1 (NFKB1) using HepaRG (AID 2283521);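 further: differentiated human HepaRG liver cells in serum-free induction medium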
Procedure, shortened: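 Human HepaRG cells receive eight half-log concentrations, highest 100 uM, for 48 h. NFKB1 expression is then quantified by qRT-PCR and analysed for up- or down-regulation relative to 0.5% DMSO vehicle.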

[18] = read-out: Hypoxia-inducible factor 1-alpha (Homo sapiens) (UniProt Q16665); assay: LTEA_HepaRG_HIF1A: Life Technologies and Expression Analysis (LTEA) Assay for Hypoxia-inducible factor 1 (HIF1A) Trancription factor using HepaRG (AID 2283503)
Procedure, shortened: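 HIF1A transcript level read by qRT-PCR (ACTB, GAPDH, POLR2A normalization) after 48 h chemical exposure of HepaRG cultures. Eight half-log concentrations, top 100 uM, 0.5% DMSO vehicle, duplicates; bidirectional curve fit against DMSO baseline.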

Measured: outcome

Chain of Nuclear factor NF-kappa-B p105 subunit (Homo sapiens) (P19838 whole entry, looked up): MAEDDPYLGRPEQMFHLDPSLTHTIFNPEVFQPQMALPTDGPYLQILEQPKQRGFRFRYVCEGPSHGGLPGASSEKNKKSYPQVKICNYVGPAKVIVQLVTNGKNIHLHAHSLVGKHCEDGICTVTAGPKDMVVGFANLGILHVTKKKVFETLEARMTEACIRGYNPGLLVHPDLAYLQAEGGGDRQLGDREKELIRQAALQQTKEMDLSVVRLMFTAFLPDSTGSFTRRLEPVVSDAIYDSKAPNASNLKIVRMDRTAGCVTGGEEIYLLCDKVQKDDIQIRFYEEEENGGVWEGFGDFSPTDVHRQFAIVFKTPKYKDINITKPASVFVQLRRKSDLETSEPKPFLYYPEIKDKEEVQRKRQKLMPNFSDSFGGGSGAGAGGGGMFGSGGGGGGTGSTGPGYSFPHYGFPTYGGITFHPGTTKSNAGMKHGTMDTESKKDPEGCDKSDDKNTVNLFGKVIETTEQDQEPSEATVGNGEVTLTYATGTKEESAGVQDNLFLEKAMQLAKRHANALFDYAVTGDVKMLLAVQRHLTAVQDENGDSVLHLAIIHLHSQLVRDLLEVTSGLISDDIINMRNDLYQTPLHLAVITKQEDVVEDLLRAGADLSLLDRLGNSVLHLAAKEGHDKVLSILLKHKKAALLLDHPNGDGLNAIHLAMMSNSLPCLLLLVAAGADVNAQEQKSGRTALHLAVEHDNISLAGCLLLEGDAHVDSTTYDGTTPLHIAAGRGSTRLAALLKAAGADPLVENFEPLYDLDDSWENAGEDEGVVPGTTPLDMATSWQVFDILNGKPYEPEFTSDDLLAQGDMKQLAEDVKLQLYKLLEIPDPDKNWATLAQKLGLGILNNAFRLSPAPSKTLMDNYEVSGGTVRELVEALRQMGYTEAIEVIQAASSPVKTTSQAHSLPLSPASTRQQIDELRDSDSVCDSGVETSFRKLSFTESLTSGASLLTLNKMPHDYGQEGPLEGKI
Chain of Hypoxia-inducible factor 1-alpha (Homo sapiens) (Q16665 whole entry, looked up): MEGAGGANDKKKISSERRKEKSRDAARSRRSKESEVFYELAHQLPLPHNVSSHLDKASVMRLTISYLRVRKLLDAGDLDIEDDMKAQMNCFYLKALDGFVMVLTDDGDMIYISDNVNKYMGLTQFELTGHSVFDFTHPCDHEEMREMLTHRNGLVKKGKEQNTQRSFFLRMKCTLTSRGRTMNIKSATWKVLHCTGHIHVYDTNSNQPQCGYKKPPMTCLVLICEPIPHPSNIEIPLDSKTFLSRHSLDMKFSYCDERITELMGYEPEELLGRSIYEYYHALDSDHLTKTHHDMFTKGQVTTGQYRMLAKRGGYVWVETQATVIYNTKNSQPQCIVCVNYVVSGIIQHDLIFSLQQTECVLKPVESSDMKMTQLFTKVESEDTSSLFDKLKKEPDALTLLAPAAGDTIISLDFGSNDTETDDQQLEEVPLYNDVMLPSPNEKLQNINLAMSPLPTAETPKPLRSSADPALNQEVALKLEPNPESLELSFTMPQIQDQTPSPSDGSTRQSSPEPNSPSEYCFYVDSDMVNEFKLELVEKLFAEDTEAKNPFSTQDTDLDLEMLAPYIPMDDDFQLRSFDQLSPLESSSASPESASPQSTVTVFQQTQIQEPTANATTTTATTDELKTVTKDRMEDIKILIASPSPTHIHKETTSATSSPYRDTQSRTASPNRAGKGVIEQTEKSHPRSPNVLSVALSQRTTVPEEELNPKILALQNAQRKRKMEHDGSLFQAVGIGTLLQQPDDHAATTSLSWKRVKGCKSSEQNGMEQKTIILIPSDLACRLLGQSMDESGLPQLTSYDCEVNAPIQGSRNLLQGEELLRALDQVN

COC(=O)c1ccccc1N
not listed: [18]
inactive: all other assays above

CCCCCOC(=O)c1ccccc1C(=O)OCCCCC
not listed: [10] | [13] | [18]
inactive: all other assays above

C[N+](C)(C)CC1CO1 (centres undefined)
not listed: [9] | [17]
inactive: all other assays above
